# Assay results reported in PubChem BioAssay (NCATS).
# Values joined by “and” are separate entries in the source; they are usually repeats but may differ in a detail not shown here. Identical values can stand only once. Results filed as inconclusive are left out. Entries that show only a call come without a potency. More than one record can exist for a structure, and the calls need not agree. Active and inactive are the calls of the source. Unless noted, calls follow the shape of the dose curve; as a rule, active = well fitted curve in the direction sought with a large enough effect; inconclusive = small, poorly fitted or top-dose-only effect, or another doubt; inactive = no such curve, though single readings can be large; an effect the other way counts as inactive or inconclusive.
# How the values were obtained:
# [1] = molecular target: Guanine nucleotide-binding protein G(i) subunit alpha-1 (Homo sapiens) (UniProt P63096); experiment: qHTS Assay for Inhibitors of RGS12 GoLoco Motif Activity (Green Fluorophore) (AID 879);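 also: negative values mean loss of peptide binding seen as reduced polarization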
# Guanine nucleotide-binding protein G(i) subunit alpha-1 (Homo sapiens), sequence (P63096 whole entry, looked up): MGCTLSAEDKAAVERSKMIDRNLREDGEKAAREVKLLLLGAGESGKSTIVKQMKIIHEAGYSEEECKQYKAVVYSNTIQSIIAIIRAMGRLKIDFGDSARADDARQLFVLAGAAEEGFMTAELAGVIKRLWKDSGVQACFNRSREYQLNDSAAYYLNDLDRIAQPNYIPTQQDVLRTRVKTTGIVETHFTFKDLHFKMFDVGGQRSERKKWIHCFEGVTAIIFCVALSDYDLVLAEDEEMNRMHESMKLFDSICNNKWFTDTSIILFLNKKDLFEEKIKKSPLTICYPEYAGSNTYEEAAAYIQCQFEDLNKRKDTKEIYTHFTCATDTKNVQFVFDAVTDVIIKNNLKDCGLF
# Summary of the method: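 A drop in FITC polarization marked displacement of the FITC-tagged RGS12 GoLoco peptide (10 nM) from Gαi1 (50 nM). Compounds were incubated 10 min at room temperature in Tris pH 7.5 buffer containing 150 mM NaCl, 0.1 mM GDP and 0.05% NP40; unlabeled peptide titration served as control.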
# [2] = molecular target: Cytochrome P450 2C9 (Homo sapiens) (UniProt P11712); experiment: qHTS Assay for Inhibitors and Substrates of Cytochrome P450 2C9 (AID 883); also: nearly all actives have a fitted effect of over 60% in size; also: potency is read from the fitted curve at half-maximal effect
# Cytochrome P450 2C9 (Homo sapiens), sequence (P11712 whole entry, looked up): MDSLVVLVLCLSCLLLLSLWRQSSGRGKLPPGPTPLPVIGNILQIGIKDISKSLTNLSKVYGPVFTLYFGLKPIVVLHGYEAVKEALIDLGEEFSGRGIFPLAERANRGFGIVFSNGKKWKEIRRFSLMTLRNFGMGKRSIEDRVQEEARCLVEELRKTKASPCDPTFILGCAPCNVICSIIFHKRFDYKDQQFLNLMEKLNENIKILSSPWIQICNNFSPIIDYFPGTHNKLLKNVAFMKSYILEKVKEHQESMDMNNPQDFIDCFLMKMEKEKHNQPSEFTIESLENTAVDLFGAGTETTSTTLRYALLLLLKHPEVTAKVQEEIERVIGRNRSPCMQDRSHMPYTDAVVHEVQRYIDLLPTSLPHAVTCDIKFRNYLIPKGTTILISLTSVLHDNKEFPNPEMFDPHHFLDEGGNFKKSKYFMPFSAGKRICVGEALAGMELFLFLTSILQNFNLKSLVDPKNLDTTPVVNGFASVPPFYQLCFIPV
# Summary of the method: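 Inhibition of CYP2C9 is scored as loss of luminescence, with 57uM sulphaphenazole defining 100% inhibition. Substrate Luciferin-H is used at 100uM, equal to its KM; enzyme at 10nM in 25mM KPO4, 60 min at 37C with NADPH regeneration.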
# [3] = molecular target: Cytochrome P450 3A4 (Homo sapiens) (UniProt P08684); experiment: qHTS Assay for Inhibitors and Substrates of Cytochrome P450 3A4 (AID 884); also: nearly all actives have a fitted effect of over 50% in size; also: potency is read from the fitted curve at half-maximal effect
# Cytochrome P450 3A4 (Homo sapiens), sequence (P08684 whole entry, looked up): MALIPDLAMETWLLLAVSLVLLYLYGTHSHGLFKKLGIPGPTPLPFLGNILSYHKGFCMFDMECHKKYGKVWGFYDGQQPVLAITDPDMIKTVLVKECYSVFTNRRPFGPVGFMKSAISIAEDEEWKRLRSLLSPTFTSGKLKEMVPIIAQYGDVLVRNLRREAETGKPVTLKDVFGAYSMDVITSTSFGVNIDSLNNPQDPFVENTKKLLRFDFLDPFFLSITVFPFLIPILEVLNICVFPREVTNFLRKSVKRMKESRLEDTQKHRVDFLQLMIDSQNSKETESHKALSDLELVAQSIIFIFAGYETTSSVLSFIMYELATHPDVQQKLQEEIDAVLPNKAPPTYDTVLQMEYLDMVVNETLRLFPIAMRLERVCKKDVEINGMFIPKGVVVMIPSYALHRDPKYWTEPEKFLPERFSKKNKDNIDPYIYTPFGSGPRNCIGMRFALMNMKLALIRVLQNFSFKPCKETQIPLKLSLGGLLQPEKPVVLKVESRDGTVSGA
# Summary of the method: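 Luminescent readout of luciferin produced by CYP3A4 (20 nM) dealkylation of Luciferin-PPXE, 25 uM (its KM). NADPH-driven reaction ran 60 min at RT after 10 min compound preincubation; data scaled to 57 uM ketoconazole as 100% inhibition.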
# [4] = molecular target: Cytochrome P450 2C19 (Homo sapiens) (UniProt P33261); experiment: qHTS Assay for Inhibitors and Substrates of Cytochrome P450 2C19 (AID 899); also: nearly all actives have a fitted effect of over 60% in size
# Cytochrome P450 2C19 (Homo sapiens), sequence (P33261 whole entry, looked up): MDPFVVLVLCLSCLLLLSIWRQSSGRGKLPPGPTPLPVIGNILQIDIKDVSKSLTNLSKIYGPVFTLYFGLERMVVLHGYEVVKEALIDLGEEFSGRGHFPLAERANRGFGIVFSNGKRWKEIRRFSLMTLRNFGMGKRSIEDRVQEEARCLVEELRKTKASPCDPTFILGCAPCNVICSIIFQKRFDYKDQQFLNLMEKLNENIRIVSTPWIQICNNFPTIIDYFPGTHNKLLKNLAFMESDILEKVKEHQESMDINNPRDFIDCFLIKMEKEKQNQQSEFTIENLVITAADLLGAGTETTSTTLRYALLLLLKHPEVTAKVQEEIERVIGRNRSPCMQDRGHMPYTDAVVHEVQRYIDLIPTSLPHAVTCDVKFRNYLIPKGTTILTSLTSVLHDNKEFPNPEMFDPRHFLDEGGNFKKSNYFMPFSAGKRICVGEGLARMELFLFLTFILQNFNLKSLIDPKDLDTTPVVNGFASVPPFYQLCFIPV
# Summary of the method: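 5nM enzyme + 10uM Luciferin-H EGE (=KM), 50mM KPO4; cpd pin-transferred, 10 min 37C; NADPH regen, 60 min 37C; stopped w/ luciferin detection reagent, 20 min; luminescence. Normalized to 57uM ketoconazole (AC100).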
# [5] = Confirmation and Secondary Assay for Modulators of Hemoglobin Beta Chain Splicing at IVS2 654 locus (AID 910);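 also: HeLa cells stably carrying EGFP split by mutant beta-globin IVS2-654 intron; per-well total GFP intensity by laser scanning cytometry after 2-day treatment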;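 also: potency is read from the fitted curve at half-maximal effect; potency of activators that raise GFP signal by restoring correct splicing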
# Summary of the method: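 Readout: per-well total peak green fluorescence (488 nm ex, 500–520 nm em) from objects 5–250 µm, reflecting correct splicing of an EGFP-654 reporter. Compounds were applied for 2 days at 37 °C to overnight-plated HeLa EGFP-654 cells; controls were DMSO and 500 nM IVS2-654 PNA.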
# [6] = qHTS Assay for Identification of Small Molecule Antagonists for Thrombopoietin (TPO) Signaling Pathway (AID 918); conditions: TPO-dependent cell signaling reporter, antagonist mode; also: potency is read from the fitted curve at half-maximal effect; nearly all actives have a fitted effect of over 60% in size
# Summary of the method: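 Inhibitors of TPO signaling are sought by stimulating IL-3-starved murine Ba/F3 cells (human TPO receptor, Glycoprotein IIb-driven luciferase) with TPO at its EC50 of 26 pM alongside compound. After 24 hrs at 37 C, reporter luminescence is measured.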
# [7] = Confirmation and Secondary Assay for Modulators of Hemoglobin Beta Chain Splicing at IVS2 705 locus (AID 930);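 also: HeLa cells stably expressing the EGFP-705 splicing reporter; GFP fluorescence per well restored by corrected splicing of the IVS2-705 intron in EGFP; series mostly up to about 46 µM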
# Summary of the method: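 Per-well GFP, captured at 1 x 8 µm resolution with 488 nm excitation, served as the read-out for HeLa EGFP-705 cells incubated 2 days with test compound versus DMSO.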
# [8] = molecular target: Pyruvate kinase (Leishmania mexicana) (UniProt Q27686); experiment: qHTS Validation Assay for Inhibitors of Leishmania Mexicana Pyruvate Kinase (AID 945)
# Pyruvate kinase (Leishmania mexicana), sequence (Q27686 2-499 E452W): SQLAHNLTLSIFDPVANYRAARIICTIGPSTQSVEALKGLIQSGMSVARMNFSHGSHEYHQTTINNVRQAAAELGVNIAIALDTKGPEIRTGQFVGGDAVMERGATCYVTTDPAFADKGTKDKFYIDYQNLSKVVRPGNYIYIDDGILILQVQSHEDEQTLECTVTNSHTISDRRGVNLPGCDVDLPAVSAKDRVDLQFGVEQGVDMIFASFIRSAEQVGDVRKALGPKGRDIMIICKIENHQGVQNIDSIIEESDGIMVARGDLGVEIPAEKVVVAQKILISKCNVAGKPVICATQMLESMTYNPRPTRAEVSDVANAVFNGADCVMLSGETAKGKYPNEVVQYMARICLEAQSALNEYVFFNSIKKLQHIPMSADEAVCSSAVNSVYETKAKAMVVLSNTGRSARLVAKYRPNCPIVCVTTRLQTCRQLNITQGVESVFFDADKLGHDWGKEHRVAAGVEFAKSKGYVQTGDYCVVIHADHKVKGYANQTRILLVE
# Summary of the method: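 An endpoint luciferase assay: 0.2 nM LmPYK E451W turns over 0.5 mM PEP with 0.1 mM ADP for 1 h at room temperature, pH 7.2, before PKLight addition. Values are normalized to DMSO-only wells.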
# [9] = molecular target: Pyruvate kinase PKM (Homo sapiens) (UniProt P14618); experiment: qHTS Assay for Activators of Human Muscle Pyruvate Kinase (AID 954; active = well fitted curve in the direction sought with a large enough effect, not every such curve was filed as active)
# Pyruvate kinase PKM (Homo sapiens), sequence (P14618 whole entry, looked up): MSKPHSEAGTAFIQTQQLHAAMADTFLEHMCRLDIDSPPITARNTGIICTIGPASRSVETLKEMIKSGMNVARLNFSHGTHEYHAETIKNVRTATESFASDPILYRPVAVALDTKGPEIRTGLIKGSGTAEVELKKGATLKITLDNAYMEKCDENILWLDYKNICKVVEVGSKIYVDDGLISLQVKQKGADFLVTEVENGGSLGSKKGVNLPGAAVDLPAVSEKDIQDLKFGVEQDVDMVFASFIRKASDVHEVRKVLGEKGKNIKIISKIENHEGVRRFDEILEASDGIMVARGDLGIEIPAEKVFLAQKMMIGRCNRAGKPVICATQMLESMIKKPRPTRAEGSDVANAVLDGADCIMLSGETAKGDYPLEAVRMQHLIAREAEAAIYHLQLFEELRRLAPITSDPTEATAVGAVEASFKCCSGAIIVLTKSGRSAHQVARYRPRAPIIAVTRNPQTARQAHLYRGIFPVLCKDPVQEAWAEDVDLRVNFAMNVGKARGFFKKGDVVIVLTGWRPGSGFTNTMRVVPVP
# Summary of the method: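 A coupled luminescent readout tracked ATP made from ADP by purified PKM2. Final conditions included 0.1 nM enzyme, PEP and ADP at 0.5 and 0.1 mM, pH 7.2 imidazole buffer with BSA, and a one-hour room-temperature reaction.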
# [10] = molecular target: Alpha-galactosidase (Coffea arabica) (UniProt Q42656); experiment: Counterscreen for Glucocerebrosidase Inhibitors: qHTS Assay for Coffee Bean alpha-Galactosidase at pH 4.5 (AID 957); also: series mostly up to about 77 µM
# Alpha-galactosidase (Coffea arabica), sequence (Q42656 whole entry, looked up): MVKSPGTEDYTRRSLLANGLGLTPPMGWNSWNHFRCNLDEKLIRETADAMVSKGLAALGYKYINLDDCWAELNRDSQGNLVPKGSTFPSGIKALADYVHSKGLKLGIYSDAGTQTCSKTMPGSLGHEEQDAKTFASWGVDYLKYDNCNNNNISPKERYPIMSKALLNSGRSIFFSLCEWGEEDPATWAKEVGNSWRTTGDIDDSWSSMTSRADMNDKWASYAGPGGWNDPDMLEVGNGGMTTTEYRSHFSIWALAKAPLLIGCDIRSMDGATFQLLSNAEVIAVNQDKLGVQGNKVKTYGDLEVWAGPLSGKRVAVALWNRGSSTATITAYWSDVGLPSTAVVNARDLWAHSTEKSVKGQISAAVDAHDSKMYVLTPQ
# Summary of the method: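 Enzyme is added first (2 nM final), then compounds titrated from 0.7 nM to 77 uM, then 80 uM 4-methylumbelliferyl alpha-D-galactopyranoside; after 20 min at room temperature a pH 10 NaOH/glycine stop precedes fluorescence reading at 365/440 nm.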
# [11] = qHTS Assay for Identification of Small Molecule Agonists for Thrombopoietin (TPO) Signaling Pathway (AID 917)
# Summary of the method: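 Luciferase reporter (Glycoprotein IIb promoter) in IL-3-deprived Ba/F3 cells carrying human TPO receptor; compounds co-added with 26 pM TPO, incubated 24 h, 37 C. Steadylite luminescence measured after 10 min.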
# [12] = molecular target: Muscarinic acetylcholine receptor M1 (Rattus norvegicus) (UniProt P08482); experiment: qHTS Assay for Antagonists of Acetylcholine Muscarinic M1 Receptor: Kinetic Measurement of Intracellular Calcium Response (AID 943);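 also: Fluo-4 calcium signal as peak divided by basal fluorescence over 4 min; series mostly up to about 35 µM; nearly all actives have a fitted effect of over 75% in size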
# Muscarinic acetylcholine receptor M1 (Rattus norvegicus), sequence (P08482 whole entry, looked up): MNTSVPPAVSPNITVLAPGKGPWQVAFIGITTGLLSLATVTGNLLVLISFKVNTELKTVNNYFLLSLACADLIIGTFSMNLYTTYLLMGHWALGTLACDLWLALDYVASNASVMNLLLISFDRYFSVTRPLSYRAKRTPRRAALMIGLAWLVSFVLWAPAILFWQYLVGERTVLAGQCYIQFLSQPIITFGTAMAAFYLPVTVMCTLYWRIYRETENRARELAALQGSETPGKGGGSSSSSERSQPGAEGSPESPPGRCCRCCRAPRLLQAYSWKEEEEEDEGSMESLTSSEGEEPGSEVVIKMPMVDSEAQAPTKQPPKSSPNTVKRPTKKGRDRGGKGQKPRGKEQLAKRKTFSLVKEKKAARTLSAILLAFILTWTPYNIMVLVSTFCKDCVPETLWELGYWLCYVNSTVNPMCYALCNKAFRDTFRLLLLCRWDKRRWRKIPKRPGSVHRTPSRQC
# Summary of the method: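 Antagonism is measured as inhibition of the carbachol-evoked calcium rise in CHO cells transfected with rat M1. Cells are dye-loaded, exposed to compound for 10 min, then stimulated with 100 nM carbachol (EC80).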
# [13] = qHTS Assay for Identification of Small Molecule Antagonists for NFkB Signaling Pathway (AID 895; active = well fitted inhibition curve with a large enough effect in the signal ratio, with a control signal flat, not every such curve was filed as active; the % refers to the signal ratio)
# Summary of the method: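 Beta-lactamase reporter read-out (460 and 530 nm emission ratio, 405 nm excitation, 2 hrs substrate loading RT) after 5 hr stimulation with 10 pM TNF alpha in compound-treated NFkB-bla ME-180 cells in low-serum medium.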
# [14] = Cell Viability - LYMP2-001 (AID 921); also: series mostly up to about 92 µM; nearly all actives have a fitted effect of over 70% in size
# Summary of the method: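 Cellular ATP loss read by luciferase luminescence after 24 h compound exposure at 37 C in complete medium. LYMP2-001 lymphoblastoid cells, 2500/well; qHTS concentration-response data fitted with Hill equation for AC50.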
# [15] = MultiTox-Fluor Cytotoxicity Assay - LYMP1-001 - Dead Cells (AID 946);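 also: cells exposed to compound for 16 h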
# Summary of the method: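 AC50 from Hill fit of concentration-response; data normalized to DMSO (basal) and 15 uM tetraoctylammonium bromide (100%). LYMP1-001 lymphoblastoid cells, 2500/well, 16 hr compound at 37 C; dead-cell protease fluorescence, Ex/Em 485/520.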
# [16] = MultiTox-Fluor Cytotoxicity Assay - LYMP1-001 - Live Cells (AID 947)
# [17] = Cell Viability - LYMP1-002 - Assay at 16 hr (AID 948)
# Summary of the method: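 ATP luminescence (CellTiter-Glo) was measured after 16 hr compound exposure at 37 C of 2500 lymphoblastoid LYMP1-002 cells per well. Concentration-response curves were fitted with the Hill equation to give AC50.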
# [18] = MultiTox-Fluor Cytotoxicity Assay - LYMP1-002 - Live Cells (AID 955);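 also: cells exposed to compound for 16 hours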
# Summary of the method: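 Cells were seeded at 2500 per well and incubated 5 hr. Compounds were then added for 16 hr at 37 C, followed by MultiTox-Fluor reagent for 60 min at room temperature and fluorescence reading of viable-cell protease signal.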
# [19] = MultiTox-Fluor Cytotoxicity Assay - LYMP1-002 - Dead Cells (AID 960);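 also: cells exposed to compound for 16 h at 37 °C; nearly all actives have a fitted effect of over 60% in size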
# Summary of the method: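 Cells were plated, rested 5 hr, then treated with compound dilution series for 16 hr at 37 C. After adding substrate reagent and 60 min at room temperature, dead-cell protease fluorescence gave concentration-response curves fitted by the Hill equation.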
smiles,measurement,setting,value
CC[C@@]1(O)C(=O)OCc2c1cc1n(c2=O)Cc2cc3ccccc3nc2-1,outcome,[1],inactive
same,Potency,[2],inactive
same,Potency,[3],6.31 µM (active) and inactive
same,Potency,[4],inactive
same,Potency,[5],inactive and 1 µM (active)
same,Potency,[6],0.126 µM (active)
same,outcome,[7],inactive
same,outcome,[8],inactive
same,outcome,[9],inactive
same,outcome,[10],inactive
CC(=O)NCCc1c[nH]c2ccccc12,outcome,[1],inactive
same,Potency,[2],inactive
same,Potency,[4],inactive
same,outcome,[11],inactive
same,Potency,[12],inactive
same,outcome,[8],inactive
same,outcome,[9],inactive
same,outcome,[10],inactive
O=C(O)CC[N+](=O)[O-],outcome,[1],inactive
same,Potency,[3],inactive
same,Potency,[13],inactive
same,outcome,[11],inactive
same,outcome,[7],inactive
same,outcome,[8],inactive
same,outcome,[9],inactive
same,outcome,[10],inactive
NC(N)=NOCCC(N)C(=O)O (stereo unspecified),outcome,[1],inactive
same,Potency,[5],inactive
same,outcome,[11],inactive
same,outcome,[7],inactive
same,Potency,[12],inactive
same,outcome,[8],inactive
same,outcome,[9],inactive
same,outcome,[10],inactive
COc1ccc(C(=O)c2c(C)n(CCN3CCOCC3)c3cc(I)ccc23)cc1,Potency,[3],5.01 µM (active)
COc1ccc(C(c2ccc(OC)cc2)C(Cl)(Cl)Cl)cc1,Potency,[3],inactive
same,Potency,[5],inactive
same,Potency,[14],inactive
same,outcome,[7],inactive
same,outcome,[15],inactive
same,Potency,[16],inactive
same,Potency,[17],inactive
same,Potency,[18],inactive
C=CC(=O)NCNC(=O)C=C,Potency,[3],inactive
same,Potency,[14],inactive
same,outcome,[15],inactive
same,Potency,[16],inactive
same,Potency,[17],inactive
same,Potency,[18],inactive
same,outcome,[19],inactive
c1ccc2sc(C3(N4CCCCC4)CCCCC3)cc2c1,outcome,[1],inactive
same,outcome,[8],inactive
same,outcome,[9],inactive
same,outcome,[10],inactive
O=C(O)CCCOc1ccc(Cl)cc1Cl,Potency,[3],inactive
same,Potency,[5],inactive
same,outcome,[7],inactive
O=C(O)C(Cl)Cl,Potency,[3],inactive
same,Potency,[14],inactive
same,outcome,[15],inactive
same,Potency,[16],inactive
same,Potency,[17],inactive
same,Potency,[18],inactive
same,outcome,[19],inactive
C1CCC(NC2CCCCC2)CC1,Potency,[3],inactive
same,Potency,[14],inactive
same,outcome,[15],inactive
same,Potency,[16],inactive
same,Potency,[17],inactive
same,Potency,[18],inactive
same,outcome,[19],inactive
O=C(O)COc1ccccc1,Potency,[3],inactive
same,Potency,[14],inactive
same,outcome,[15],inactive
same,Potency,[17],inactive
same,Potency,[18],inactive
same,outcome,[19],inactive
CC(C)c1ccc2c(c1)c(SC(C)(C)C)c(CC(C)(C)C(=O)O)n2Cc1ccc(Cl)cc1,Potency,[2],6.31 µM (active)
same,outcome,[10],inactive
O=[N+]([O-])c1cc([N+](=O)[O-])c2ccccc2c1,Potency,[3],inactive
same,Potency,[14],inactive
same,outcome,[15],inactive
same,Potency,[16],inactive
same,Potency,[17],inactive
same,Potency,[18],inactive
same,outcome,[19],inactive
